gsp ag – qHTS for Agonist of gsp, the Etiologic Mutation Responsible for Fibrous Dysplasia/McCune-Albright Syndrome: qHTS; gsp mutant cells, cAMP HTRF, 30 min; AID 624287, 2012; hit rate 0.13% among 340,000; Potency, µM (titrated, usually from 76.9 µM), most hits filed as activators; active = well fitted activation curve with a large enough effect; inconclusive = small, poorly fitted or top-dose-only effect, or another doubt; inactive = no such curve, though single readings can be large or run the other way; cell line not stated here;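 also: phosphodiesterase inhibitor Ro 20-1724 added with compounds to block cAMP breakdown; nearly all actives have a fitted effect of over 60% in size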
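Cells stably selected in G418 were plated at 2000/well, grown 16-24 hr, then given compounds in DMSO with the PDE inhibitor […] (300 uM solution added) for 30 min at 37C; cAMP was read by HTRF.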
pAkt inh – HTS Assay for Inhibitors of Akt Phophorylation: Primary Screen. Neuro2A IGF-stimulated pAkt S473 HTRF, 20 min; stronger effect = lower value. activity change, % for hits at 50 µM. hit rate 0.32% among 360,000. AID 651550, 2012; in the data active = activity change below about -80%; inconclusive = mostly about -51% to -80%
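Neuro2A cells in DMEM with 0.5% FBS, overnight at 37 deg C, given compound at single 50 µM final, then IGF (6 nM final) for 20 min at 37 deg C. Lysed; phospho-Akt Ser473 by HTRF after 24 h, 665/615 ratio.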
ClpP mod – qHTS Assay for Activators of ClpP. hit rate 1.9% among 340,000. purified B. subtilis ClpP, FRET peptide cleavage, 20 min. Potency, µM (highest dose often 57.5 µM). AID 651965, 2013; active = well fitted falling curve with a large enough effect; inconclusive = small, poorly fitted or top-dose-only effect; inactive = no such curve, though single readings can be large or run the other way; also: the source files actives as falling curves though it sought activators and does not explain the sign; nearly all actives have a fitted effect of over 65% in size
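Purified B. subtilis ClpP, 10 microg/mL final in Tris/HCl pH8 with KCl, BSA, glycerol and Tween-20, cleaved an Abz/nitrotyrosine-quenched decapeptide. Fluorescence (ex 320, em 430) was read at 0 and 20 min at room temperature. Delta was normalized to 5.8 microM ADEP and DMSO/no-enzyme controls.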
gsp antag – qHTS for Antagonists of gsp, the Etiologic Mutation Responsible for Fibrous Dysplasia/McCune-Albright Syndrome: qHTS; gsp-mutant cells, cAMP HTRF, 30 min; Potency, µM (titrated, usually from 76.9 µM), actives largely listed as inhibitors; hit rate 0.4% among 340,000; AID 624288, 2012; calls by dose curve; cell line not stated here;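 also: intracellular cAMP measured with PDE inhibitor Ro 20-1724 present during compound exposure; nearly all actives have a fitted effect of over 65% in size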
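Cells in G418 medium, seeded 16-24 h, 37C; buffer exchange to DPBS + 1 mM CaCl2, 0.5 mM MgCl2, 0.05% BSA; cpds in DMSO + […] (300 uM stock), 30 min 37C; HTRF cAMP detection.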
RXFP1 ag – qHTS Assay for Agonists of the Relaxin Receptor RXFP1. Relaxin receptor 1 (Homo sapiens), Q9HBX9. HEK293T-RXFP1 cAMP TR-FRET, 30 min; response scale: percent of porcine relaxin response, buffer zero. Potency, µM (highest dose often 57.5 µM), actives largely listed as activators. hit rate 0.3% among 370,000. AID 2676, 2010; active = well fitted activation curve with a large enough effect; inconclusive = small, poorly fitted or top-dose-only effect; also: nearly all actives have a fitted effect of over 60% in size
Target sequence (Q9HBX9 whole entry, looked up): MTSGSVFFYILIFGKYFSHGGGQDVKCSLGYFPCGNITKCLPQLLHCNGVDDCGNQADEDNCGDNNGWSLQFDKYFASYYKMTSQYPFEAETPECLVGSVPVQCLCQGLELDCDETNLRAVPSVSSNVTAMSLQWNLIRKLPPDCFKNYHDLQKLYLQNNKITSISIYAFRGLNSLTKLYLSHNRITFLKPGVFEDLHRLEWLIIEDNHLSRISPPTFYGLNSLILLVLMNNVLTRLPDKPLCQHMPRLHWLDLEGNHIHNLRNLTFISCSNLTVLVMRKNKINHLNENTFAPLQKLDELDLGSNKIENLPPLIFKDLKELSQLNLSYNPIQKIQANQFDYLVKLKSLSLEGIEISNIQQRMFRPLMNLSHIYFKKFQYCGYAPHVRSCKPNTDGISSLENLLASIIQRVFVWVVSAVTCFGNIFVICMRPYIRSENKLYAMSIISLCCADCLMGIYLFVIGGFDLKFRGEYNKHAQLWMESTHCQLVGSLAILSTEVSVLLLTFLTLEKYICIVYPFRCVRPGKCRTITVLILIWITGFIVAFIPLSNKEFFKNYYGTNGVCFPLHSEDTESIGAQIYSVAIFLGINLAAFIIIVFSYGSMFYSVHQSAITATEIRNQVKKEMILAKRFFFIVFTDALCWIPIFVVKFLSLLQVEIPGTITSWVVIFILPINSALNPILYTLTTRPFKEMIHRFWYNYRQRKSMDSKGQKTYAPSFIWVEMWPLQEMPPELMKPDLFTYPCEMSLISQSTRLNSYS
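cAMP rise read by TR-FRET after 30 min, 37C compound exposure (up to 58 uM) in RXFP1-transfected HEK293 cells with Ro 20174 present. EC50 from Hill-equation fits, with 29 nM porcine relaxin as 100% and buffer as basal.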
RXFP1 antag – qHTS Assay for Antagonists of the Relaxin Receptor RXFP1. hit rate 0.59% among 350,000. AID 1259400, 2018. activity change, negative = inhibition, % at 57.5 µM. HEK293-RXFP1, relaxin-stimulated cAMP HTRF, 30 min; stronger effect = lower value;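 active = activity change of -60% or lower, but not beyond a set lower limit; inconclusive = change between -60% and -40%, or beyond the set limit; inactive = change above -40%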
Hits are given with their value; n = inactive; u = inconclusive; x = not tested or not shown; ! = not active in a repeat; [ ] = remark or other dose. Sampled rows, rich in hits. Any-hit rate of the full collection: about 2.7%.

SMILES | gsp ag | pAkt inh | ClpP mod | gsp antag | RXFP1 ag | RXFP1 antag
CCCCN(CCCC)S(=O)(=O)c1ccc(NC(=O)c2c(-c3ccccc3)noc2C)cc1 | x | x | n | x | n | n
COc1nn(CC(=O)N2N=C(C)CC2(O)C(F)F)cc1[N+](=O)[O-] (configuration not stated) | n | -90% | n | n | n | n
COC[C@@H]1CCCN1c1ccc2c(c1)O[C@H](COCc1ccccc1)CN([C@@H](C)c1ccccc1)S2(=O)=O | x | n | u | x | x | x
CC(C)CS(=O)(=O)c1oc(-c2ccc(F)cc2)nc1S(=O)(=O)c1ccccc1 | x | x | n | x | n | -81.8
CC1=CC(c2ccc(Cl)cc2)n2nc(N3C(=O)CCC3=O)nc2N1 (configuration not stated) | n | n | 10µM | n | n | n
C[C@H]1C[C@H]2[C@@H]3CCC4=CC(=O)C=C[C@]4(C)[C@H]3C(=O)C[C@]2(C)[C@@]1(O)C(=O)CO | x | x | x | x | x | n
COC(=O)Cc1c(C)c2c(O)cc(C)cc2oc1=O | u | x | n | n | 15.8µM | n
O=C(NCC1CCCO1)c1ccccc1 (configuration not stated) | n | n | n | n | n | n
COc1cc(/C=N/N2CCN(c3ccccc3OC)CC2)ccc1OC(C)=O | n[15.4 µM] | n | 28µM | n | n | n
COC(=O)[C@@]12C[C@@H](CC(=O)N3CCCCC3)C(=O)N(Cc3ccco3)C1=CCC(C)(C)C2 | x | n | n | x | x | x
COCCNC(=S)NCCCNc1nc2cc3c(cc2cc1C#N)OCO3 | n | n | 14µM | n | n | n
COc1ccc(/C=C/C(=O)OCC(=O)N2c3ccccc3CC2C)c(OC)c1 (configuration not stated) | n | n | n | x | x | n
O=C(Nc1cccc(C(=O)NC2CC2)c1)c1ccc(Cl)c(S(=O)(=O)N2CCOCC2)c1 | n | n | n | n | n | n
Cc1cc(=O)oc2cc(OCC(=O)NCCCN3CCOCC3)ccc12 | u | n | 28µM | n[15.4 µM] | n | n
COC(=O)c1[nH]c2ccc(C)cc2c1NC(=O)CN1CCc2cc(OC)c(OC)cc2C1 | n | n | u | u | n | n
Cc1cc(O)c(C(=O)/C=C/c2cccc([N+](=O)[O-])c2)c(=O)o1 | n | n | x | n | n | n
CC(C)CCn1c(SCc2cccc(F)c2)nc2ccsc2c1=O | x | x | n | x | n | -76
CC(C)c1ccc2[nH]c3c(c2c1)CCCC3=O | n[15.4 µM] | n | x | n | n | u
c1ccc(C(c2ccccc2)N2CCN(C(c3ccccn3)c3nnnn3C3CCCC3)CC2)cc1 (configuration not stated) | n[15.4 µM] | n | 22µM | n | n | n
COc1cc(C(=O)NCc2ccccc2)ccc1OC(F)F | n | n | n | n | n | n
O=C(c1cccc(Cl)c1)N1CCC(C(=O)N2CCN(Cc3ccccc3)CC2)CC1 | u | n | 28µM | n | n | n
CN(C)c1ccc(/C=C/c2ncnc3ccccc23)cc1 | x | x | n | x | x | x
CCCCc1cc(=O)oc2cc(OCC(=O)N(CC)CC)c(Cl)cc12 | n | n | n | n | n | x
COc1ccc2nc(C)c(C(N)=O)cc2c1 | n[15.4 µM] | n | n | n | n | n
Cc1cc(C)nc(SCc2nnc(SCC(=O)Nc3ccc(C)c(C)c3)n2Cc2ccco2)n1 | n | -110% | n | n | n | n
SMILES | gsp ag | pAkt inh | ClpP mod | gsp antag | RXFP1 ag | RXFP1 antag
COCC(C)NC(=O)C1CC(c2cccc(Br)c2)=NO1 (configuration not stated) | n | -111% | n | n | n | n
COc1ccccc1-n1c(N)c(C(=O)NCC2CCCO2)c2nc3ccccc3nc21 (configuration not stated) | n | n | 25.1µM | n | n | n
CC12CCC(CC1O)C2C(=O)O (configuration not stated) | u | n | n | x | x | n
Cc1ccc(C)c(CNC(=O)CCn2cccn2)c1 | x | x | n | x | n | n
COc1cc2c(cc1NC(=O)CN1CCN(S(=O)(=O)c3ccc(C)cc3)CC1)oc1ccccc12 | n[15.4 µM] | n | u | n | n | n
COc1ccc(C)cc1S(=O)(=O)N1CCN(c2cccc(Cl)c2)CC1 | x | x | n | x | n | x
Cc1ccc(-c2[nH]c(-c3ccccc3)nc2SCC(=O)NCC2CCCO2)cc1 (configuration not stated) | n | n | 28.2µM! | n | n | n
COc1ccc(CC(=O)N(Cc2cc3cc(OC)ccc3[nH]c2=O)C(C)C)cc1 | n | n | 32µM | n | n | n
Cc1onc(-c2c(Cl)cccc2Cl)c1C(=O)Cl | x | x | x | x | x | n
O=C(CCSc1ccc(Cl)cc1)N1CCN(S(=O)(=O)c2ccccc2)CC1 | n | n | n | n | n | n
Cc1ccc(NC(=O)Cc2nc(-c3c[nH]c(C(=O)N4CCCC4)c3)cs2)c(C)c1 | n | n | n | u | n | n
CCOC(=O)c1cc(C#N)c(N)nc1C | n | n | 22µM | n | n | n
Cc1ccc(N(CC(=O)Nc2ccc(Cl)cc2)S(=O)(=O)c2cccc3nonc23)cc1 | x | x | n | x | n | x
COc1ccc(-c2nnc(C3CCN(C(=O)c4ccccc4F)CC3)o2)cc1 | x | x | n | x | n | n
Cc1cccc(OCc2ccc(-c3nc(C#N)c(N4CCN(c5ccccc5)CC4)o3)o2)c1 | x | x | n | x | n | n
Nc1ccccc1C(=O)NCc1ccc(Cl)cc1 | n[15.4 µM] | n | 7.1µM | n | n | n
CCCCC(=O)Nc1cccc(-c2cn3ccccc3n2)c1 | n | n | 28µM | n | n | n
CNC(=S)N1CCN(c2c(F)cc3c(=O)c(C(=O)O)cn(C4CC4)c3c2OC)CC1C (configuration not stated) | u | n | 28µM | n | n | n
S=C(NCc1ccc(Cl)cc1)NCc1ccccn1 | n | n | n | n | n | n
COC(=O)C1=CN(CCCN2CCCC2=O)C=C(C(=O)OC)C1c1cccs1 | n | n | 28µM | n | n | n
Cc1ccc(Sc2c([N+](=O)[O-])c(=O)n(C)c3ccccc23)cc1 | n | n | n | u | n | n
CC1=CC(C)(C)N2C(=O)C3(C(C#N)=C(N)Oc4cc(O)ccc43)c3c(C)c(C)cc1c32 (configuration not stated) | n | x | n | n | n | -73
Cc1ccc(CCNc2nc3c(S(=O)(=O)c4ccccc4)nnn3c3ccsc23)cc1 | x | x | n | x | n | n
CCOC(=O)c1[nH]c2ccc(OCC)cc2c1NC(=O)CN1CCCC(C)C1 (configuration not stated) | n | n | 14µM | n | n | n
Cc1cc(C)nc(N/N=C/C2=C(N3CCOCC3)C(=C/c3ccccc3)/CC2)n1 | n | n | n | 28µM | n | n
COCC(=O)Nc1cc(OC)cc(OC)c1 | n | n | 28µM | n | n | n
NC(=O)C1CCN(S(=O)(=O)c2ccc(N3CCCCS3(=O)=O)cc2)CC1 | x | x | n | x | n | n
CC1CCCC(C)N1C(=O)COC(=O)Cc1ccc(Cl)cc1 (configuration not stated) | n | n | n | n | n | n
COc1ccc(-c2sc3ccccc3c2/C=C/c2ccncc2)cc1 | x | n | u | 11.2µM | x | x
O=C(COc1nnc2ccccn12)N1CCN(S(=O)(=O)c2ccccc2)CC1 | n | n | 32µM | n | x | n
